In PubChem BioAssay AID743282 (The Scripps Research Institute Molecular Screening Center, 2014):
Out of some 2,000 compounds screened, about 170 (8.5%) were called active.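 The calls were made as follows: active = average inhibition above the solvent-only control mean plus 3 SD (cut at about 6% in these data); inactive = the rest.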 These entries were drawn from the full list.

Assay: 535nm fluorescence optical interference, confirmation, artefact control for HGIII-sPLA2 inhibitor project, biochemical, QFRET (AID 743282);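 also: 0% = DMSO with substrate plus product and 100% = DMSO with substrate alone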
Conditions: BODIPY FL product fluorescence interference, at 12.2 µM, stronger effect = higher value

SMILES	inhibition
CC(C)(c1ccccc1)c1ccc(OCCN)cc1	-22.1% (inactive)
COc1ccccc1OCCn1c(SCC(N)=O)nc2ccccc21	-8.97% (inactive)
O=C(NC(=S)Nc1ncccn1)c1ccccc1Br	-4.76% (inactive)
CCc1cc(-c2n[nH]c(=S)n2CC(C)C)cs1	-0.76% (inactive)
COC(=O)C(C)n1cnc2c(nnn2-c2ccc(F)cc2)c1=O (stereo not given)	-6.41% (inactive)
Cc1cc(NCCc2c[nH]c3ccccc23)ccc1Oc1cccnc1	-3% (inactive)
CC[C@]1(O)C[C@@H]2CN(CCc3c([nH]c4ccccc34)[C@@](C(=O)OC)(c3cc4c(cc3OC)N(C)[C@H]3[C@@](O)(C(=O)OC)[C@H](OC(C)=O)[C@]5(CC)C=CCN6CC[C@]43[C@@H]65)C2)C1	-25% (inactive)
Cc1[nH]c(N)nc(=S)c1CCCNc1ccccc1	0.28% (inactive)
CCN(Cc1ccccc1)C(=O)CN1C(=S)NC(C)(C)CC1C (stereo not given)	-7.34% (inactive)
Cc1cc(-n2nc(C)cc2C)n2ncc(-c3ccccc3)c2n1	-10.6% (inactive)
CCN(CC(=O)NC1CCS(=O)(=O)C1)S(=O)(=O)c1ccccc1 (stereo not given)	-0.3% (inactive)
COc1cc(OC)cc(C2=Cc3ccccc3C(CC(=O)c3ccco3)N2c2ccc(-c3cnc(OC)nc3)cc2)c1 (stereo not given)	-14% (inactive)
Nc1[nH]c(C(=O)c2ccccc2)c(-c2ccc(Br)cc2)c1C(=O)NC1CC1	-0.53% (inactive)
COCCn1c(SCC(=O)Nc2cc(OC)ccc2OC)nc2c(c1=O)SC(C)C2 (stereo not given)	-17.4% (inactive)
N#CC1(Nc2ccc(-c3ccc(Cl)cc3)cc2)CCCC1	6.64% (active)
CN(C)S(=O)(=O)c1cccc(NC(=S)N/N=C/C(=O)c2ccccc2)c1	5.77% (inactive)
C/C(=N\NC(=S)Nc1ccc(C)cc1)c1cc2ccccc2o1	-2.09% (inactive)
CCCCCCCCCCOC(=O)C[N+](C)(C)CC1CCCCC1O (stereo not given)	-19.3% (inactive)
Brc1ccccc1C1Nc2cccc3cccc(c23)N1	16.4% (active)
Cc1c(C(=O)N/N=C/c2ccccc2)[nH]c2c([N+](=O)[O-])cccc12	-10.6% (inactive)
CN(CC(=O)Nc1ccc(N2CCOCC2)cc1)CC(=O)Nc1ccccc1[N+](=O)[O-]	-3.73% (inactive)
O=C(NN1C(=O)C2C3C=CC(C3)C2C1=O)c1ccco1 (stereo not given)	-5.42% (inactive)

SMILES	inhibition
Cc1cccc(-n2cnc(C(=O)NNC(=S)Nc3ccccc3)c2)n1	-2.38% (inactive)
C/C(=N\Nc1ccc(Cl)nn1)c1ccccc1O	1.8% (inactive)
CC(C)=CCCC1(C)C=Cc2c(ccc3c2[nH]c2cc(O)c(C)cc23)O1 (stereo not given)	8.94% (active)
COc1cc(NS(=O)(=O)c2ccc3ccccc3c2)c2ncccc2c1	5.89% (inactive)
COc1cccc(NC(C)=[N+](C)CCNS(=O)(=O)c2ccc(Cl)cc2)c1	-14.7% (inactive)
COc1ccnc(NC(=S)N2CCN(c3ncc(C(F)(F)F)cc3Cl)CC2)c1	-6.49% (inactive)
CC(=O)NC(c1cccs1)c1cc(Br)c2cccnc2c1O (stereo not given)	1.21% (inactive)
CN(C)c1ccc(NC(=O)NC2CCCCN(Cc3ccc(Cl)cc3)C2=O)cc1 (stereo not given)	-5.22% (inactive)
CCOC(=O)NC(=O)/C(C#N)=C\c1ccccc1	-4.97% (inactive)
CCOc1ccc2[nH]c(=S)sc2c1	-2.18% (inactive)
CCOC(=O)C1(Cc2cccc(OC)c2)CCCN(C(=O)CCSC)C1 (stereo not given)	-20.8% (inactive)
CC(C)CC(=O)NC(=S)NNC(=O)c1cccc([N+](=O)[O-])c1	-0.46% (inactive)
COc1ccc(NC(=O)C2C3C=CC(C3)C2C(=O)NCc2ccccn2)c(OC)c1 (stereo not given)	-6.28% (inactive)
Cc1cccc(C)c1NC(=O)CN1C(=O)C(C)Oc2ccccc21 (stereo not given)	-4.96% (inactive)
COc1cc(/C=N/n2c(C)n[nH]c2=S)ccc1OCc1ccccc1	-3.5% (inactive)
CC(C)c1ccc(Nc2nnc(SCC(=O)c3nnc(-c4ccccc4)o3)s2)cc1	-8.04% (inactive)
O=C(/C=C/c1c(Cl)cccc1Cl)NCc1ccccc1	-0.31% (inactive)
COc1ccc(Cl)cc1C(=O)NNC(=S)NC1CCCC1	3.94% (inactive)
Cc1cccc(N2CCN(c3ccc(NC(=O)/C=C\C(=O)O)cc3)CC2)c1	3.01% (inactive)
CSC1=NN(c2ccccc2)CN(c2ccccc2)N1C	4.75% (inactive)
C/C(=N\NC(=O)CSc1nc2ccccc2c(=O)n1-c1ccccc1C)c1cccs1	-14.6% (inactive)
Nc1ccc2c(c1)C(O)c1ccc(Cl)cc1-2 (stereo not given)	7% (active)

SMILES	inhibition
Cc1cccc(NC(=S)NCCN(C2CCCCC2)C2CCCC2)c1	-19.9% (inactive)
Cc1ccccc1NC(=O)C1CCN(c2ncccn2)CC1	-0.85% (inactive)
O=C(OC12CC3CC(CC(C3)C1)C2)c1ccc(NCc2cc(O)ccc2O)cc1	12.9% (active)
S=c1[nH]nc(-c2ccco2)n1/N=C/c1ccccc1	-0.08% (inactive)
COc1ccc(C(=O)NC(=S)NNC(=O)c2c(-c3ccccc3)noc2C)cc1	-3.7% (inactive)
O=C(NNC(=S)NC1CCCCC1)c1ccccc1Cl	-4.68% (inactive)
CC(=O)/C(=N\Nc1ccc(Cl)cc1Cl)Sc1cccc2cccnc12	-6.02% (inactive)
CC(C(=O)Nc1ccccc1-c1ccccc1)N1CCOCC1 (stereo not given)	-7.3% (inactive)
Cn1c2c(c(=O)n(C)c1=O)C1c3ccccc3OCC1C(C)(C)O2 (stereo not given)	-3.5% (inactive)
Cc1c(Cl)cccc1NC(=S)NCc1ccc2c(c1)OCO2	0.14% (inactive)
NC[C@H](Cc1ccccc1)NCCc1cc(C(F)(F)F)cc(C(F)(F)F)c1	-15.8% (inactive)
S=C(NNC(=S)NC1CC2CCC1C2)NC1CC2C=CC1C2 (stereo not given)	3.69% (inactive)
COCCCNC(=O)CNC(=S)N(Cc1cc(OC)c(OC)c(OC)c1)C1CCCC1	-10.5% (inactive)
NC(c1csc(NC(=O)Nc2ccccc2Oc2ccccc2)n1)c1ccccc1Cl (stereo not given)	4.15% (inactive)
COc1ccc(C(N)c2csc(NC(=O)Nc3cccc(C(F)(F)F)c3)n2)cc1 (stereo not given)	5.13% (inactive)
COc1ccc(C(=O)Nc2sc(C)c(C)c2CN2CCOCC2)cc1	-13.2% (inactive)
Cc1c(NC(=S)NCc2ccc(F)cc2)cccc1[N+](=O)[O-]	-0.65% (inactive)
NC(Cc1ccccc1)c1csc(Nc2cc(Oc3ccccc3)ncn2)n1 (stereo not given)	-10.4% (inactive)
CC(=O)c1nnn(-c2ccc(Cl)cc2C#N)c1C	-6.79% (inactive)
C#CCCCc1nc2ccccc2c(=O)n1N	-6.82% (inactive)
O=C(NNC(=S)Nc1ccc(F)cc1)[C@H]1C[C@@H]1c1ccccc1	1.83% (inactive)
Oc1ccc2ccccc2c1N=Nc1nccs1	18.1% (active)

SMILES	inhibition
CCCCOc1ccc(CSC(=N)N)cc1[N+](=O)[O-]	-15.6% (inactive)
Cn1cc(Cl)c(C(=O)NNC(=S)Nc2cccc(Cl)c2)n1	0.3% (inactive)
O=C(COc1ccc(S(=O)(=O)NCc2ccccc2)cc1)N1CCOCC1	-4.58% (inactive)
O=C(CCl)NNc1cccc(Cl)n1	113% (active)
Cc1ccc(C2CC(c3cccc(C)c3)n3nc(N)nc3N2)cc1 (stereo not given)	-10.8% (inactive)
N=C(N)SCc1cccc2ccccc12	-8.26% (inactive)
C=CCNc1scc(-c2ccccc2)[n+]1CC=C	-8.41% (inactive)
Cc1ccc(C2Nc3ccccc3C(=O)N2CCN2CCNC2=O)cc1 (stereo not given)	-4.79% (inactive)
COc1ccccc1OCC(=O)OCn1c(SC)nnc(C)c1=O	0.95% (inactive)
CCCCn1c(N)c(N(CCOC)C(=O)COc2c(C)cccc2C)c(=O)[nH]c1=O	-7.38% (inactive)
O=C(Nc1cccc(F)c1)c1cc(-c2ccco2)nc2ccccc12	4.81% (inactive)
CSc1ccc(NC(=O)/C=C/C(=O)O)cc1	-8.22% (inactive)
O=C1C(=O)N(Cc2ccc(-c3ccsc3)cc2)c2ccc(OC(F)(F)F)cc21	4.49% (inactive)
CCOc1ccc(Br)cc1CSC(=N)N	-9.39% (inactive)
Cc1ccc2sc(NNC(=O)c3ccc4c(c3)OCCO4)nc2c1C	3.21% (inactive)
O=C(NNc1ccccn1)c1ccc(Cl)nc1	34% (active)
Cc1ccc(-c2csc(NNC(=O)c3ccccc3)n2)cc1	6.07% (active)
NS(=O)(=O)c1ccc(CCNC(=O)NC2CCCCC2)cc1	-4.36% (inactive)
CC(Oc1ccc2ccccc2c1)C(=O)NNC(=S)NC(=O)c1ccco1 (stereo not given)	-3.72% (inactive)
Nc1ccc(Nc2ccccc2)cc1	1.54% (inactive)
CC(C)c1cc(C(=O)N/N=C/c2ccoc2)c(O)c(C(C)C)c1	4.05% (inactive)
COc1ccc(C(=O)NNC(=S)NC(=O)c2ccccc2)cc1	-1.93% (inactive)

SMILES	inhibition
Cc1cc(-c2n[nH]c(=S)n2-c2ccc(C)c(C)c2)no1	2.66% (inactive)
CC1=CC(C)(C)NC(=S)N1c1ccccc1	-3.33% (inactive)
CCNC(=S)Nc1ccc(OC(F)(F)F)cc1	0.41% (inactive)
Cc1nnc(Sc2nc3c(c(=O)[nH]c(=O)n3C)n2Cc2ccccc2)s1	-6.93% (inactive)
COc1ccc2c(c1)c(=Cc1ccc(N(C)C)cc1)c1cc(-c3ccccc3)[n+](C)n12	-26.7% (inactive)
CCc1cccc(CC)c1NC(=S)NCc1ccc2[nH]c(C)cc2c1	-0.12% (inactive)
C/C(=N/NC(=O)c1cc(Cl)ccc1O)C12CC3CC(CC(C3)C1)C2	-3.29% (inactive)
O=C(CSc1nc2ccccc2n1Cc1ccccc1)NNC(=S)Nc1ccccc1	-3.82% (inactive)
C=CCn1c(C23CC4CC(CC(C4)C2)C3)n[nH]c1=S	-2.58% (inactive)
CC(C)(C)c1cc2cccnc2n1Cc1cccc(F)c1	-9.11% (inactive)
CCOC12CC(C)(C)CC(C)(CC3=C1C(=O)CC(C)(C)C3)C2 (stereo not given)	-12.7% (inactive)
CCOc1ccc(/C=N/NC(N)=S)cc1	-2.77% (inactive)
O=C(NNC(=S)NC1CC2CCC1C2)c1ccc(Cl)cc1 (stereo not given)	0.11% (inactive)
O=C(NNC(=S)Nc1ccc(Br)cc1Cl)c1ccco1	3.75% (inactive)
Cc1ccc(NC(=S)NNC(=O)CSc2nnc(SCc3ccccc3Cl)s2)cc1	0.65% (inactive)
CC(NC(=O)COC(=O)Cn1cc(C(F)(F)F)ccc1=O)c1ccccc1 (stereo not given)	-1.38% (inactive)
CCCCn1c(=S)[nH]c2ccccc2c1=O	-2.71% (inactive)
c1ccc(C2=Nc3cccc4cccc(c34)N2)cc1	11.4% (active)
Cc1ccc(S(=O)(=O)N2CCOCC2)cc1C(=O)NC(=S)N(Cc1ccccc1)C(C)C	-1.68% (inactive)
O=C(N/N=C/c1cc(Cl)cc([N+](=O)[O-])c1O)C(O)(c1ccccc1)c1ccccc1	5.59% (inactive)
Cc1sc2nc(SCC(=O)c3ccc(O)c(O)c3)n(Cc3ccco3)c(=O)c2c1C	0.57% (inactive)
CC(=O)Oc1ccc2c(c1)C(=O)c1ccccc1C2=O	-2.62% (inactive)
